Screening data (PubChem BioAssay)
Hits are enriched below; roughly 5.7% of the tested compounds scored in any of these assays.
IL1B secr inh: inflammasome signaling inhibition, IL-1 beta readout; THP-1 LPS/ATP IL-1B secretion, AlphaLISA, 16 h; stronger effect = lower value; activity change, % at 57.5 µM; hit rate 4.7% among 360,000; in the data active means activity change below about -50%; inconclusive means mostly about -30% to -49%; further: on the % scale 0 is the no-effect control and ±100 the full control effect
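Secreted IL-1B measured by AlphaLISA bead assay after 16 h compound exposure of THP-1 cells; compounds (final up to 57.5 uM) added 1 h before LPS (250 ng/mL) and ATP (1.25 mM) stimulation; lower signal means less secretion.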
HepG2 viability: counter-screen for TGF-b inhibitors: cytotoxicity in HepG2 cells | HepG2 CAGA-GFP viability, ATP luminescence, 18 h | Potency, µM (top dose mostly 46.1 µM), for the others: at the top dose activity change, negative = cytotoxicity, hits mostly cytotoxic | hit rate 0.76% among 410,000; further: potency means the concentration at half of the fitted maximal effect
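CellTiter-Glo luminescence gave cytotoxicity after 18 hours at 37 degrees C. The cells were HepG2 CAGA-GFP in 1% FBS DMEM, stimulated with 500 pg/mL TGF-beta after compound addition. %Activity was normalised to no-cell wells (complete cell-killing) and DMSO (no toxicity), and curves were fitted and classified.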
S2 tox: viability counter-screen for ATXN expression inhibitors; S2 cells (HEK-293 line with an ATXN2-luciferase reporter) viability, CellTiter-Fluor protease fluorescence, 24 h; Potency, µM (doses to about 56.7 µM), actives largely listed as cytotoxic; hit rate 0.49% among 400,000; further: potency means the concentration at half of the fitted maximal effect; nearly all actives have a fitted effect of over 40% in size
ATXN2 expr inh: inhibitors of ATXN2 expression | Potency, µM (doses to about 57 µM), for the others: at the highest dose activity change, negative = inhibition, hits mostly inhibitors | hit rate 0.72% among 360,000 | HEK-293 ATXN2-luciferase reporter, luminescence, 24 h; further: potency means the concentration at half of the fitted maximal effect; on the % scale 0 is the no-effect control and ±100 the full control effect; nearly all actives have a fitted effect of over 55% in size
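ATXN2-luciferase reporter cells (luciferase flanked by upstream and downstream ATXN2 gene portions) were treated 24 h at 37 °C with compounds at up to 57 uM. SteadyGlo luminescence gave expression; GF-AFC fluorescence gave viability.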
TGFb SMAD3 inh: inhibitors of TGF-b signaling; HepG2 CAGA-GFP TGF-b/SMAD3 reporter, GFP fluorescence, 18 h; TGF-beta stimulated, 500 pg/mL final; Potency, µM (series often up to 46.1 µM), for the others: top-dose activity, negative = inhibition, hits mostly inhibitors; hit rate 1.2% among 410,000; further: potency means the concentration at half of the fitted maximal effect; on the % scale 0 is the no-effect control and ±100 the full control effect; nearly all actives have a fitted effect of over 65% in size
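HEPG2 CAGA-GFP, 1000 cells/well; 2 h settle, 37 C; cpd via pin tool; TGF-b 500 pg/mL final; 18 h, 37 C; GFP imaging ex488/em500-530; %Activity normalised to -TGF-b and +DMSO controls; CRC fit, curve class.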
* marks the source's active call; other numbers are inactive results; i = inactive; ? = inconclusive; · = not tested or not shown; ! = repeats disagree; [ ] = remark or other dose. Unless noted, the call rests on the fitted dose curve; in most records, active means well fitted curve in the direction sought with a large enough effect; inconclusive means small, poorly fitted or top-dose-only effect, or another doubt; inactive means no such curve, though single readings can be large; an effect the other way counts as inactive or inconclusive.

SMILES	IL1B secr inh	HepG2 viability	S2 tox	ATXN2 expr inh	TGFb SMAD3 inh
COc1ccc(CC(N)c2csc(NC(=O)c3ccc(OC)cc3)n2)cc1 (centres undefined)	?	-29.9%	i	-36.6%	?
CCSc1ccccc1C(=O)Nc1ccc(-c2nc3ccccc3s2)c(O)c1	·	-44.2%	·	·	-18.3%
CC(C)C[C@H](NC(=O)c1nc[nH]c1C(=O)NCc1ccc(CNC(=O)OC(C)(C)C)cc1)C(=O)OC(C)(C)C	-23.8	-24.3%	?	-17.7%	?
COc1ccc2c(c1)c(=O)c(S(=O)(=O)c1ccc(F)cc1)cn2Cc1ccccc1Cl	·	-14.6%	i	-9.9%	9.2%
CN(C)CC(CCC(CN(C)C)C(O)(c1ccccc1)c1ccccc1)C(O)(c1ccccc1)c1ccccc1 (centres undefined)	-84.6*	-18.7%	·	?	-1.9%
CC(C)c1ccc(NC(=O)Nc2nc(C(N)c3ccccc3)cs2)cc1 (centres undefined)	-94.2*	11.2µM*	·	?	11.2µM*
CCC(C(=O)NCCc1ccc(OC)c(OC)c1)n1nc(C)c2sc3ccccc3c2c1=O (centres undefined)	·	-8.8%	·	·	?
Oc1cccc(C(O)CNCc2ccc(-c3ccccc3)cc2)c1 (centres undefined)	-50.9*	-105.4%	?	?	?
CCCCSc1nc2c([nH]1)c(=S)n(C)c(=O)n2C	13.3	-53.6%	?	?	5.01µM*
Cc1cc(OCCn2c(C3CC(=O)N(Cc4ccc(F)cc4)C3)nc3ccccc32)ccc1Cl (centres undefined)	·	-101.8%	·	?	12.6µM*
COc1cc(OC)cc(N2C(=O)N(Cc3ccc(C(C)(C)C)cc3)c3ccccc3S2(=O)=O)c1	·	4.3%	i	11.8%	-0.6%
CC(C)(C)OC(=O)NCCCCCc1nnc(SCc2ccccc2F)o1	-51.4*	0.4%	i	-12.5%	0.0%
O=C(Nc1ccc(N2CCN(C(=O)c3ccccc3F)CC2)cc1)c1cncc(Br)c1	-57.9*	-7.4%	i	-20.5%	-0.7%
C[C@H](O)[C@@H]1CN2CCc3c([nH]c4ccc(-c5ccc6c(c5)OCO6)cc34)[C@@H]2C[C@@H]1N(C)C(=O)Nc1ccc(F)cc1	-10.5	12.6µM*	31.6µM*	?	?
COc1ccc(C(=O)Cn2c(C(=O)/C=C/c3ccccc3)nc3ccccc32)cc1	-27.0	-50.5%	?	22.4µM*	1.8%
CCOC(=O)C(=Cc1ccc(Br)cc1)C(=O)OCC	-96.9*	14.1µM*	8.91µM*	?	17.8µM*
C[C@]12CC[C@@H]3c4ccc(O)cc4C[C@@H](CCCCCCCCCS(=O)CCCC(F)(F)C(F)(F)F)[C@H]3[C@H]1CC[C@H]2O (some centres undefined)	·	·	·	-7.3%	·
CCOC(=O)c1c(C)[nH]c(C(=O)OC(C(=O)N(C)C)c2ccccc2)c1C (centres undefined)	·	1.7%	·	·	15.0%
COc1cccc(C(C(=O)NC2CCCC2)N2CCN(c3cc(C)ccc3C)CC2)c1OC (centres undefined)	-58.5*	·	·	·	·
Cc1cccc2sc(N(Cc3cccnc3)C(=O)CCc3ccccc3)nc12	·	-33.3%	·	·	11.2µM*
CCOCc1c(C(=O)Nc2cc(OCC)c(N3CCOCC3)cc2OCC)oc2ccccc12	27.1	-17.4%	i	6.5%	-26.2%
COc1ccc(NC(C)=O)cc1S(=O)(=O)N1CCn2cccc2C1C (centres undefined)	-8.5	-4.9%	i	0.9%	-6.6%
Cc1ccc(-n2c(O)c(C=NCc3ccccn3)c3ccccc3c2=O)cc1C	-66.5*	-16.2%	i	·	-4.7%
O=C(Cc1ccccc1)N[C@@H]1c2ccccc2CC[C@@H]1OCc1ccccc1	-23.7	-37.0%	i	-0.2%	-19.9%
Cc1ccc(C(=O)Nc2cccc(C(F)(F)F)c2)cc1NC(=O)c1nccn1C	76.1	19.0%	i	6.1%	?
SMILES	IL1B secr inh	HepG2 viability	S2 tox	ATXN2 expr inh	TGFb SMAD3 inh
OC1(c2ccc(OC(F)F)cc2)CSC(=Nc2cccnc2)N1Cc1ccco1 (centres undefined)	-77.3*	-21.1%	?	?	-16.9%
O/C(=C\c1ccc2ccccc2n1)c1ccc(O)cc1O	-1.0	-33.3%	i	38.5%	3.6%
CC(=O)Nc1cc(-c2ccc(S(C)(=O)=O)cc2)cn2c(-c3ccc(F)cc3)cnc12	?	3.2%	i	-9.2%	10.2%
Cc1ccc(NC(=O)CSc2ncnc3ccccc23)cc1S(=O)(=O)N1CCOCC1	-100.3*	-7.5%	i	38.3%	?
Cc1ccc(S(=O)(=O)NC(=O)NC2CCCCCCC2)cc1	·	·	i	13.6%	·
CCC(=O)N1c2ccccc2C(C)(c2ccccc2)CC1(C)C (centres undefined)	·	-0.9%	i	3.7%	-1.5%
COc1cccc(Nc2nc(C(N)Cc3ccc(Cl)cc3)cs2)n1 (centres undefined)	-67.0*	-72.6%	31.6µM*	25.1µM*	?
O=C(CSc1nnc(-c2ccncc2)n1Cc1ccco1)N1c2ccccc2Sc2ccc(Cl)cc21	-73.9*	1.0%	i	-14.5%	17.0%
Cc1cc(NC(=O)OC2CCCCC2)ccc1[N+](=O)[O-]	-51.2*	-9.5%	i	69.7%	?
Cc1nc(NCc2c(F)cccc2F)sc1-c1ccn(CCN2CCOCC2)n1	·	·	i	·	·
CCCC(=O)NC(c1ccccc1Cl)c1ccc2cccnc2c1O (centres undefined)	107.5	-3.3%	i	3.16µM*	?
COc1ccc(N(C)C(=O)c2cn(CC(C)C)c(=O)c3cc(OC)c(OC)cc23)c(OC)c1	-28.3	7.08µM*	i	-15.1%	-0.1%
CC(=O)Nc1ccc(Nc2cc(C)c3ccccc3n2)cc1	-92.4*	-21.0%	?	·	?
Cc1ccc(S(=O)(=O)c2c(C(=O)c3ccccc3)cnc3cc4c(cc23)OCCO4)cc1	-61.1*	-0.8%	i	-4.5%	-12.1%
Cc1cccc(OCC(=O)NCC(=O)N/N=C/c2cc(Br)cc(Br)c2O)c1	96.6	-14.6%	i	14.1µM*	-4.4%
CCCCCCSc1cccc(-c2nc3ccccn3c2NCc2ccccc2)c1	-29.7	-29.2%	?	-13.0%	?
O=[N+]([O-])c1cccc(CN2CCCCCC2)c1	-1.8	21.7%	i	1.2%	13.8%
Cc1ccc(OCC(=O)N/N=C\c2ccc(-c3cccc(C(=O)O)c3)o2)c(C)c1	0.0	-23.5%	i	9.3%	?
O=C(C[N+]1(CCO)CCOCC1)c1cccc2ccccc12	·	1.0%	·	·	-4.2%
c1ccc(-c2sc3ccccc3c2-c2ccc(OCCN3CCCC3)cc2)cc1	?	11.2µM*	?	25.1µM*	?
Cc1cn(-c2cc(C(=O)Nc3ccc(C)c(NC(=O)N4CCNC4=O)c3)cc(C(F)(F)F)c2)cn1	72.2	-0.9%	i	4.9%	-4.6%
